# Measured values as given in publication PMC7862700, “An all-to-all approach to the identification of sequence-specific readers for epigenetic DNA modifications on cytosine”.
# Assays:
# Experiment in all cases: DAPPL (digital affinity profiling via proximity ligation, sequencing); 10 mM Tris-HCl pH 7.5, 50 mM NaCl, 1 mM DTT, 4% glycerol, room temperature, 30 min; GST-TFs on glutathione beads, 16-mer random dsDNA library, 0.1% formaldehyde crosslink after washing; high values mean tight binding
# Conditions in all cases: protein: recombinant; tags: N-terminal GST; dsDNA, one strand shown
# [1] = biological target: T1, ETV2 (Homo sapiens, UniProt O00321 1-342)
# T1 sequence: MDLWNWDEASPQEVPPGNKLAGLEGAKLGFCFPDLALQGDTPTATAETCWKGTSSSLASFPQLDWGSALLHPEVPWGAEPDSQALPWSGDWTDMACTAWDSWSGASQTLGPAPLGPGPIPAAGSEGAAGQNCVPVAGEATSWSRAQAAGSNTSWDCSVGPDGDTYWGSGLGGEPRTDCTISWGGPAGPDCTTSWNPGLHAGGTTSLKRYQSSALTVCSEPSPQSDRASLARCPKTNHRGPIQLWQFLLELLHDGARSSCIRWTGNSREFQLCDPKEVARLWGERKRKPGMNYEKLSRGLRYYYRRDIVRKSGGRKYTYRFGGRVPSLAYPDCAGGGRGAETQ
# Method in brief: (§1)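 A tag-only sample was pooled with DNA-barcoded human transcription factors that had been expressed in yeast as GST fusions and captured on glutathione beads. The pools were incubated for 30 min at room temperature with 200 nmole of a random double-stranded 16-mer DNA library in Tris/NaCl/DTT/glycerol buffer, then washed, crosslinked with 0.1% formaldehyde, proximity-ligated (BsaI/T4 ligase, 1 h, 37 °C), PCR-amplified and sequenced on an Illumina NextSeq500. Binding signal is each hexamer's read frequency for a factor divided by its frequency for the tag-only sample.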
# [2] = biological target: T2, ELF3 (Homo sapiens, UniProt P78545 1-371)
# T2 sequence: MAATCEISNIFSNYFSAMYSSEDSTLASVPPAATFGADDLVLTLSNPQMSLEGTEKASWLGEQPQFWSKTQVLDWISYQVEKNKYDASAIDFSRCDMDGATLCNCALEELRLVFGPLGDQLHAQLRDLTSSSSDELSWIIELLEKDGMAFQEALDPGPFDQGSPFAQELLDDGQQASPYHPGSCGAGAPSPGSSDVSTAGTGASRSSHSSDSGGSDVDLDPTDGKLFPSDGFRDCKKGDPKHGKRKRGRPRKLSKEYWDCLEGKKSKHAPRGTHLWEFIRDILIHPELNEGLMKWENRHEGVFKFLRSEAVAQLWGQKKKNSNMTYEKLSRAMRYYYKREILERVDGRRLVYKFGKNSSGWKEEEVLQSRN
# Method in brief: as §1
# [3] = biological target: ETV1 (Homo sapiens, UniProt P50549 1-477)
# Method in brief: as §1
# [4] = biological target: T3, ERF (Homo sapiens, UniProt P50548 1-548)
# T3 sequence: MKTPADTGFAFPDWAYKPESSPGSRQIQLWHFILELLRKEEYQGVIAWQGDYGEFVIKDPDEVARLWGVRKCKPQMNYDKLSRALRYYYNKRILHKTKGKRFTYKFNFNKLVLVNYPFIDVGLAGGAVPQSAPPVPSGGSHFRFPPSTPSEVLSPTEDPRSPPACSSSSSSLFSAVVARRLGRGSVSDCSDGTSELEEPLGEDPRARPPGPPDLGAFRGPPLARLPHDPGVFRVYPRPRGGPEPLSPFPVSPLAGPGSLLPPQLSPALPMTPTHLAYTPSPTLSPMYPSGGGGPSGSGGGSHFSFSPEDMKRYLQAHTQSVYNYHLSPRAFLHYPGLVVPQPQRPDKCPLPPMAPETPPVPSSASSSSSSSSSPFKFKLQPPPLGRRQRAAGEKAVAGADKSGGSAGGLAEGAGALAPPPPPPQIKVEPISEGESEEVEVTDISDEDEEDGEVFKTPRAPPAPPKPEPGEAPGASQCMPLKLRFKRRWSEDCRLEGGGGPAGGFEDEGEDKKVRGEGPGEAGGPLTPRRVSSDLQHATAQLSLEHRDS
# Method in brief: as §1
# [5] = biological target: T4, ETV3L (Homo sapiens, UniProt Q6ZN32 1-361)
# T4 sequence: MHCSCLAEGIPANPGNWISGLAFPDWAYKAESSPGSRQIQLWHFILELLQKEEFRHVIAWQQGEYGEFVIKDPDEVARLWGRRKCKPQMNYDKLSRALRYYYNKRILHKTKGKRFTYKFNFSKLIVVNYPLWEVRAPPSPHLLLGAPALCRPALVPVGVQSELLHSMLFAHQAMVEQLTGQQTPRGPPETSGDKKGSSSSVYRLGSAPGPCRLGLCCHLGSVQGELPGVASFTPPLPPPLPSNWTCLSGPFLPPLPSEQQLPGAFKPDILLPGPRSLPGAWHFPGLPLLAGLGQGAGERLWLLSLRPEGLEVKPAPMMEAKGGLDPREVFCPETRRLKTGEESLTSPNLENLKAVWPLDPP
# Method in brief: as §1
# [6] = biological target: T5, ETS2 (Homo sapiens, UniProt P15036 1-469)
# T5 sequence: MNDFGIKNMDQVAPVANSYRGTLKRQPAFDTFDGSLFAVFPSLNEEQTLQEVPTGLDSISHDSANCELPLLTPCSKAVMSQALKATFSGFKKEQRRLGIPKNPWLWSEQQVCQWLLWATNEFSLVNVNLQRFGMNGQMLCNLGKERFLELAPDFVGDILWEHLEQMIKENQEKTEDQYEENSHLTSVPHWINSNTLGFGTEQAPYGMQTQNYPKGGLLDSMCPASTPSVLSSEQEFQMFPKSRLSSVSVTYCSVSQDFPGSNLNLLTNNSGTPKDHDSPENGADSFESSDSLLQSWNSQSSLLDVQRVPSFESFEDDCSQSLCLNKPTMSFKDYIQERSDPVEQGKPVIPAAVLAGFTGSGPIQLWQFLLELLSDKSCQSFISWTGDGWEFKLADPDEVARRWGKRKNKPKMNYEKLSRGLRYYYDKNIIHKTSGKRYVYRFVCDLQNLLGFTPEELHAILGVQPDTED
# Method in brief: as §1
# [7] = biological target: T6, SPDEF (Homo sapiens, UniProt O95238 1-335)
# T6 sequence: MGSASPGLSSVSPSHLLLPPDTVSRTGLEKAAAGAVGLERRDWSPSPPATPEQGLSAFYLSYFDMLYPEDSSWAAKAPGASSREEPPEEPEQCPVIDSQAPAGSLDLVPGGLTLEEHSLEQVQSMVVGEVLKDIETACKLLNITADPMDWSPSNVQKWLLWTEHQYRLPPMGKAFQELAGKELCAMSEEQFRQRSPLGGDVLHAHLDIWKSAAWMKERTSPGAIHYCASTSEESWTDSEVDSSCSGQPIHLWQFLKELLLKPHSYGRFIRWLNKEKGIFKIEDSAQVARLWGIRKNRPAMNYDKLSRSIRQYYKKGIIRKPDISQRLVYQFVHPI
# Method in brief: as §1
# [8] = biological target: T7, ETV7 (Homo sapiens, UniProt Q9Y603 1-341)
# T7 sequence: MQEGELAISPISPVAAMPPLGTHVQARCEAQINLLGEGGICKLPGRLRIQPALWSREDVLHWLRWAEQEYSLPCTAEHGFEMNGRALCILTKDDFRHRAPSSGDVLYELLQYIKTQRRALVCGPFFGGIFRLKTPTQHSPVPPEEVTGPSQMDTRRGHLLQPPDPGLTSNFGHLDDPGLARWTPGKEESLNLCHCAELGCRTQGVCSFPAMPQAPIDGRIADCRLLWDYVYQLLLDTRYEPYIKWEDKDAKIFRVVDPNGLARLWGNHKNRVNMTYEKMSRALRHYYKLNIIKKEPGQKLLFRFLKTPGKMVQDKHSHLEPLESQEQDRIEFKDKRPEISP
# Method in brief: as §1
# [9] = biological target: T8, ETV3 (Homo sapiens, UniProt P41162-2 1-143)
# T8 sequence: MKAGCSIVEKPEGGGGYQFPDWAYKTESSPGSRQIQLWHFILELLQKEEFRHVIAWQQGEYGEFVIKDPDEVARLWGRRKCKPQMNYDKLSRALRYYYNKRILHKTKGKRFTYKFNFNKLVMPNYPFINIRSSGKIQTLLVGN
# Method in brief: as §1
# [10] = biological target: ETV6 (Homo sapiens, UniProt P41212 1-452)
# Method in brief: as §1
# Chain of ETV1 (P50549 whole entry): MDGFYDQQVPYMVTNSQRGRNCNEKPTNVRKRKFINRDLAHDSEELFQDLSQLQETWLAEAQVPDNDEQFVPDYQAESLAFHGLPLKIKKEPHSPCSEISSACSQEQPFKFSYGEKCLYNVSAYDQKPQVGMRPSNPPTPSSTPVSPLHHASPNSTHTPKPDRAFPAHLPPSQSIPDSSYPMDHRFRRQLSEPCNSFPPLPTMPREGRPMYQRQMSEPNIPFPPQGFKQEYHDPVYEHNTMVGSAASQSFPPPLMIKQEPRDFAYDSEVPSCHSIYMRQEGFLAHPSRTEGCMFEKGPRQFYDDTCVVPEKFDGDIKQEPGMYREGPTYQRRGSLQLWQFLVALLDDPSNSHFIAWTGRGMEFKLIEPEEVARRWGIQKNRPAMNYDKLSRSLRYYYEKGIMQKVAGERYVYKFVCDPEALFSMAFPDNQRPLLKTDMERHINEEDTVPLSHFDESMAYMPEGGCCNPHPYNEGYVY
# Chain of ETV6 (P41212 whole entry): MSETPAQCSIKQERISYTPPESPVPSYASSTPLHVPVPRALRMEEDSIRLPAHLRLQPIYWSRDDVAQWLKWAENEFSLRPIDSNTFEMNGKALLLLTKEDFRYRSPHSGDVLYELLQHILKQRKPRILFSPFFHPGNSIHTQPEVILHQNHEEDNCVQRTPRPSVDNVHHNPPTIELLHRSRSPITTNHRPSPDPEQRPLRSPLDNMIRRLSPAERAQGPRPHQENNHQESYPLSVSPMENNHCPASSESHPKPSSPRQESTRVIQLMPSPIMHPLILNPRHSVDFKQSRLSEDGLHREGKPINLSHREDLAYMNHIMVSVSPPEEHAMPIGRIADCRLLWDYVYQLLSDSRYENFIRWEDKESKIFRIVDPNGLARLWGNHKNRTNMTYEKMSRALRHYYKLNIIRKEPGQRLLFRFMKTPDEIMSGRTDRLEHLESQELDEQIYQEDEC
sequence,measurement,setting,value
CACAGC,binding signal,[1],"1.05 fold enrichment (6-mer frequency, TF over GST control)"
same,binding signal,[2],"1.04 fold enrichment (6-mer frequency, TF over GST control)"
same,binding signal,[3],"1.1 fold enrichment (6-mer frequency, TF over GST control)"
same,binding signal,[4],"1.07 fold enrichment (6-mer frequency, TF over GST control)"
same,binding signal,[5],"1.17 fold enrichment (6-mer frequency, TF over GST control)"
same,binding signal,[6],"1.01 fold enrichment (6-mer frequency, TF over GST control)"
same,binding signal,[7],"1.03 fold enrichment (6-mer frequency, TF over GST control)"
same,binding signal,[8],"1.12 fold enrichment (6-mer frequency, TF over GST control)"
same,binding signal,[9],"1.05 fold enrichment (6-mer frequency, TF over GST control)"
same,binding signal,[10],"1.01 fold enrichment (6-mer frequency, TF over GST control)"
